Substitutions are numbered along the chain they refer to.
Tests used:
Experiment in all cases: protein-binding microarray (PBM); PBM: ~300 nM protein, 6 mM HEPES pH 7.8, 80 mM KCl, 0.5 mM EDTA, 0.5 mM EGTA, 6% glycerol, 35 ng/ul poly-dIdC, 1% milk, 1 h, room temperature; Ap Aiptasia and Nv Nematostella (sea anemones) / Co Capsaspora / Aq Amphimedon (sponge) / Dm Drosophila / Hu human; RHD is the Rel homology domain; high values mean tight binding
Settings in all cases: dsDNA, one strand shown
GST-Ap-NF-kB RHD = target: T1, GST-Ap-NF-kB RHD (Exaiptasia pallida (Aiptasia), UniProt A0A913YAJ5 2-422)
T1 sequence: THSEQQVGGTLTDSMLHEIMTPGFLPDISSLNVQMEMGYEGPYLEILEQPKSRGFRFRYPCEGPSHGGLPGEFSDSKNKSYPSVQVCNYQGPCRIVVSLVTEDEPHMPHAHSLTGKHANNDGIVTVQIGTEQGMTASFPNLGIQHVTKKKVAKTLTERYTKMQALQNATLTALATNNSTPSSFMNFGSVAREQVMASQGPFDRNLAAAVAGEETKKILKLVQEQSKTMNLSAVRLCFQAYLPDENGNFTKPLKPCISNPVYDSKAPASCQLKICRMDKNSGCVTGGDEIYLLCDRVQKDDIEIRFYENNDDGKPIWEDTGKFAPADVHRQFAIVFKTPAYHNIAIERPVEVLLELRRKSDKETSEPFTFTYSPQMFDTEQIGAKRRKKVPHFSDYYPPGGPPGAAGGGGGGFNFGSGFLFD

[1] = target: T2, GST-Nv-NF-kB (Cys allele) (Nematostella vectensis, UniProt E5G601 2-411)
T2 sequence: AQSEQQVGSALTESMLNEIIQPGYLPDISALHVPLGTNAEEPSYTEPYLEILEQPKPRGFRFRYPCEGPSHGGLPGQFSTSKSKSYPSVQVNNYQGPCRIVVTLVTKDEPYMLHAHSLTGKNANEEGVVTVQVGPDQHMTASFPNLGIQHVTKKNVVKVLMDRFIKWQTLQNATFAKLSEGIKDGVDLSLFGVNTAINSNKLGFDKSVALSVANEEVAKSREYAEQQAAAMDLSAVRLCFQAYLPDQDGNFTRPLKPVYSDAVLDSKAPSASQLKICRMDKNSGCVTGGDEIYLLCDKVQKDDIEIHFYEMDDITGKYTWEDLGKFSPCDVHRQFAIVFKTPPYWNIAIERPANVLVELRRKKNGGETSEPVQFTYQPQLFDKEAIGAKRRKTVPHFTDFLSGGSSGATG

[2] = target: T3, GST-Nv-NF-kB (Ser allele) (Nematostella vectensis, UniProt A7UNT2 2-411)
T3 sequence: T2 sequence with Q21R, C66S, S207N, E215Q, V217A, E225K, A268E, D399E

GST-Co-NF-kB = target: T4, GST-Co-NF-kB (Capsaspora owczarzaki, UniProt F1ARL5 200-546)
T4 sequence: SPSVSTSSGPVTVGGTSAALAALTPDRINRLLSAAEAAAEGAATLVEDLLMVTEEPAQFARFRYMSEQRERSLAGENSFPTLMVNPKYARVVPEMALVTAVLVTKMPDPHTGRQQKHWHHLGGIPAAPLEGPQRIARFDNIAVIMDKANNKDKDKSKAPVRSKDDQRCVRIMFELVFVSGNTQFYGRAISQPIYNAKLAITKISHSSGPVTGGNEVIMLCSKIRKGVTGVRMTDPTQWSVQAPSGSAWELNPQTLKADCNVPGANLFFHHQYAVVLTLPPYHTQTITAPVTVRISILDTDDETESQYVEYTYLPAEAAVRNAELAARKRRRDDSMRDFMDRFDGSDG

GST-Dm-Relish = target: T5, GST-Dm-Relish (Drosophila melanogaster, UniProt Q94527 99-473)
T5 sequence: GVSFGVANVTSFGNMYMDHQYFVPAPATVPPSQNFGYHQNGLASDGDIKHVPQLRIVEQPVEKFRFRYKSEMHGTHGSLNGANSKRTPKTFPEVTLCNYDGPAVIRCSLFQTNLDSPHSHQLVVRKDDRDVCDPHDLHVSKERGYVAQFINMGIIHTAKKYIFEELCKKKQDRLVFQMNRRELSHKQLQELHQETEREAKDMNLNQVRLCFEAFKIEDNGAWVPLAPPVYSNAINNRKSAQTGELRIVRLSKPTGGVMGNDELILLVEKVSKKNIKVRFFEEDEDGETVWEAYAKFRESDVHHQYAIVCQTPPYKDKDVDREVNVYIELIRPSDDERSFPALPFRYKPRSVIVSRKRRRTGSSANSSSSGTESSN

GST-Aq-NF-kB = target: T6, GST-Aq-NF-kB (Amphimedon queenslandica, UniProt A9Y5G7 2-389)
T6 sequence: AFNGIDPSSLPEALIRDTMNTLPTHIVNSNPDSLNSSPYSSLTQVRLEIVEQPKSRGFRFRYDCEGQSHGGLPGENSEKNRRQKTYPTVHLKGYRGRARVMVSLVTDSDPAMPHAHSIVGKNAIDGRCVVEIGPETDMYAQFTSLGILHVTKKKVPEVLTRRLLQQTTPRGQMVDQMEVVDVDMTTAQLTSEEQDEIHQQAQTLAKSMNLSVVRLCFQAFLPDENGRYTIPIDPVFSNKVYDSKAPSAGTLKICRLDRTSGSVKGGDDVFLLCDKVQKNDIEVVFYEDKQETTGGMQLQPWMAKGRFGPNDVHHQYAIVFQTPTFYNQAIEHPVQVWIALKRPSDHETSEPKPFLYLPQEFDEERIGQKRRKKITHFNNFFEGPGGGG

GST-Hu-p50 = GST-Hu-p50 (Homo sapiens, UniProt P19838 7-356)
GST-Hu-p50, sequence (P19838 7-356): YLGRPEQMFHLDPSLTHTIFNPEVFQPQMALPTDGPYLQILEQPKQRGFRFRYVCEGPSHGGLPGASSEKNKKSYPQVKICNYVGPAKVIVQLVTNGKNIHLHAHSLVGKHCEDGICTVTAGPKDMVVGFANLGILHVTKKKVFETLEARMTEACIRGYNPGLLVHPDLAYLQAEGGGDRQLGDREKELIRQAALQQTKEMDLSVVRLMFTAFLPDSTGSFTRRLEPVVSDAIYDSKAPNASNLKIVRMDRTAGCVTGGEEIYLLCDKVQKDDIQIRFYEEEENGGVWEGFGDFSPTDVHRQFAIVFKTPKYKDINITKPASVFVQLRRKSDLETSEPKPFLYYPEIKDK

Sequence	binding signal (GST-Ap-NF-kB RHD)	binding signal [1]	binding signal [2]	binding signal (GST-Co-NF-kB)	binding signal (GST-Dm-Relish)	binding signal (GST-Aq-NF-kB)	binding signal (GST-Hu-p50)
CCGATTAACATCACAAGTTTCCCTGATGTTAATCGGGTCTTGATTCGCTTGACGCTGCTG	4.14 z-score	5.33 z-score	5.84 z-score	4.92 z-score	2.52 z-score	5.24 z-score	4.17 z-score
CCGATTAACATCACGGGGCCCCCTGATGTTAATCGGGTCTTGATTCGCTTGACGCTGCTG	5.45 z-score	3.6 z-score	2.68 z-score	1.49 z-score	3.89 z-score	4.31 z-score	3.47 z-score
CCGATTAACATCAGAGACCCCCCTGATGTTAATCGGGTCTTGATTCGCTTGACGCTGCTG	4.3 z-score	3.27 z-score	2.81 z-score	2.4 z-score	5.26 z-score	3.97 z-score	3.87 z-score
CCGATTAACATCAAAAACCCCCGTGATGTTAATCGGGTCTTGATTCGCTTGACGCTGCTG	9.67 z-score	8.8 z-score	8.78 z-score	4.41 z-score	10.8 z-score	8.35 z-score	7.43 z-score
CCGATTAACATCACGAATTCCCCTGATGTTAATCGGGTCTTGATTCGCTTGACGCTGCTG	8.93 z-score	10.1 z-score	10.9 z-score	7.11 z-score	6.96 z-score	6.73 z-score	6.95 z-score
CCGATTAACATCAGGGGGCTATATGATGTTAATCGGGTCTTGATTCGCTTGACGCTGCTG	3.62 z-score	3.23 z-score	2.2 z-score	1.85 z-score	2.75 z-score	3.69 z-score	3.35 z-score
CCGATTAACATCAAGGGGGAAATTGATGTTAATCGGGTCTTGATTCGCTTGACGCTGCTG	7.69 z-score	8.6 z-score	10.5 z-score	8.86 z-score	5.87 z-score	7.06 z-score	7.51 z-score
CCGATTAACATCAAAAAACCACCTGATGTTAATCGGGTCTTGATTCGCTTGACGCTGCTG	4.79 z-score	5.1 z-score	7.1 z-score	1.37 z-score	8.7 z-score	5.41 z-score	6.81 z-score
CCGATTAACATCAGGAATTACCCTGATGTTAATCGGGTCTTGATTCGCTTGACGCTGCTG	4.56 z-score	7.58 z-score	4.97 z-score	2.62 z-score	6.61 z-score	8.34 z-score	4.51 z-score
CCGATTAACATCACCAAATCCCCTGATGTTAATCGGGTCTTGATTCGCTTGACGCTGCTG	6.97 z-score	6.55 z-score	9.44 z-score	3.02 z-score	4.48 z-score	4.54 z-score	6.6 z-score
CCGATTAACATCAGGGGATTATATGATGTTAATCGGGTCTTGATTCGCTTGACGCTGCTG	7.99 z-score	9.17 z-score	9.52 z-score	4.18 z-score	6.72 z-score	7.52 z-score	6.4 z-score
CCGATTAACATCACATTTCCCCCTGATGTTAATCGGGTCTTGATTCGCTTGACGCTGCTG	6.84 z-score	6.99 z-score	10.2 z-score	9.84 z-score	4.03 z-score	5.23 z-score	6.55 z-score
CCGATTAACATCAAAACACTCCCTGATGTTAATCGGGTCTTGATTCGCTTGACGCTGCTG	2.25 z-score	3.3 z-score	2.69 z-score	2.06 z-score	1.28 z-score	4.45 z-score	2.59 z-score
CCGATTAACATCAGGGATTACCCTGATGTTAATCGGGTCTTGATTCGCTTGACGCTGCTG	8.01 z-score	10 z-score	7.06 z-score	2.89 z-score	9.47 z-score	8.71 z-score	4.78 z-score
CCGATTAACATCAAGGGGAATTATGATGTTAATCGGGTCTTGATTCGCTTGACGCTGCTG	7.82 z-score	10.5 z-score	11.4 z-score	6.37 z-score	7.09 z-score	7.24 z-score	7.43 z-score
CCGATTAACATCAGGGGGAAGAATGATGTTAATCGGGTCTTGATTCGCTTGACGCTGCTG	5.11 z-score	6.3 z-score	6.8 z-score	9.93 z-score	4.78 z-score	4.87 z-score	5.86 z-score
CCGATTAACATCAGTTTCCCCCATGATGTTAATCGGGTCTTGATTCGCTTGACGCTGCTG	6.91 z-score	6.51 z-score	8.2 z-score	10.6 z-score	2.94 z-score	5.09 z-score	6.77 z-score
CCGATTAACATCAAGTTTCCCCATGATGTTAATCGGGTCTTGATTCGCTTGACGCTGCTG	6.19 z-score	6.87 z-score	9.07 z-score	9.1 z-score	2.4 z-score	5.26 z-score	5.62 z-score
CCGATTAACATCAATATTTTCCCTGATGTTAATCGGGTCTTGATTCGCTTGACGCTGCTG	4.35 z-score	6.75 z-score	8.82 z-score	6.01 z-score	2.69 z-score	4.5 z-score	5.3 z-score
CCGATTAACATCAGGGAATTTCATGATGTTAATCGGGTCTTGATTCGCTTGACGCTGCTG	5 z-score	7.17 z-score	7.08 z-score	3.61 z-score	4.49 z-score	5.84 z-score	5.25 z-score
CCGATTAACATCACGGGAAATCCTGATGTTAATCGGGTCTTGATTCGCTTGACGCTGCTG	5.03 z-score	6.03 z-score	5.29 z-score	4.57 z-score	6.3 z-score	6.18 z-score	3.91 z-score
CCGATTAACATCAAAGAACCCCCTGATGTTAATCGGGTCTTGATTCGCTTGACGCTGCTG	8 z-score	6.95 z-score	7.44 z-score	3.51 z-score	8.69 z-score	6.42 z-score	6.47 z-score
CCGATTAACATCAAAACGTCCCCTGATGTTAATCGGGTCTTGATTCGCTTGACGCTGCTG	6.23 z-score	6.41 z-score	6.45 z-score	5.34 z-score	5.03 z-score	6.19 z-score	5.59 z-score
CCGATTAACATCAACAATTCCCCTGATGTTAATCGGGTCTTGATTCGCTTGACGCTGCTG	7.89 z-score	8.85 z-score	10.8 z-score	7.14 z-score	5.11 z-score	5.93 z-score	6.81 z-score

Source: article PMC5700166
